Data on 8 compounds can be found in PubChem BioAssay (Tox21).

The structures appear in SMILES notation. Inconclusive results are not listed. The source made the active and inactive calls. Unless noted, calls come from the whole dose curve; as a rule, active = well fitted curve in the direction sought with a large enough effect in the repeat runs; inconclusive = weak or mixed curves; inactive = no such curve, though single readings can be large; an effect the other way counts as inactive or inconclusive.

Experiment [1] can be described thus: qHTS assay to identify small molecule antagonists of the androgen receptor (AR) signaling pathway using the MDA cell line in the presence of 0.5 nM R1881 - cell viability counter screen (AID 1259242). Note: nearly all actives have a fitted effect of over 45% in size. Note: potency is the fitted concentration of half-maximal effect. The essentials: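 Steps: plate MDA-kb2 cells, rest 5 hr at 37C without CO2; pin in compounds in DMSO; add R1881 to 0.5 nM final; incubate 16 hr; add CellTiter-Fluor, 30 min; read fluorescence.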
(In qHTS, concentration-response curves come from the screen itself.)

Experiment [2] concerns the target Estrogen receptor (Homo sapiens) (UniProt P03372). The experiment in a line: qHTS assay to identify small molecule antagonists of the estrogen receptor alpha (ER-alpha) signaling pathway using the BG1 cell line in the presence of 0.1 nM 17-beta-estradiol (AID 1259244). Note: nearly all actives have a fitted effect of over 50% in size. Note: potency is the fitted concentration of half-maximal effect. The method in brief: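 Antagonist mode: compounds in DMSO are pinned onto VM7Luc4E2 reporter cells, 0.1 nM final 17beta-estradiol is added, and after 22 h at 37C luciferase luminescence is measured with ONE-Glo.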

Experiment [3] in a line: qHTS assay to identify small molecule HDAC inhibitors (AID 1259364).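 Note: wild-type HCT-116 cells with endogenous class I/II HDAC activity; top concentration of the series differs between compounds; nearly all actives have a fitted effect of over 45% in size.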 The method in brief:
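Cells (HCT-116, wild type) are seeded at 1,500 per well, incubated overnight, treated with compound in DMSO for 2 hr, then developed with HDAC-Glo I/II reagent for 30 min at room temperature.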

Experiment [4] is described as follows: qHTS assay to identify small molecule HDAC inhibitors - cell viability counter screen (AID 1259365). Note: series mostly up to about 92 µM; nearly all actives have a fitted effect of over 50% in size. The method in brief: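 Counter screen in wild-type HCT-116 cells: compounds dissolved in DMSO are pin-transferred onto overnight-plated cells and left 2hr at 37C. ATP-based CellTiter-Glo luminescence then measures viable cells.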
A short description of experiment [5]: qHTS assay to identify small molecule antagonists of the sonic hedgehog signaling (Shh) pathway - cell viability counter screen (AID 1259367). Note: nearly all actives have a fitted effect of over 55% in size. Note: potency is the fitted concentration of half-maximal effect. The essentials:
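Viability was read by CellTiter-Fluor fluorescence in the same wells, reagent added 23 hr into compound treatment and incubated 1 hr at 37C. The 3T3 Gli1-Luc reporter cells (2,000/well) received conditioned medium after compound and ran 24 hr.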

Experiment [6] is described as follows: qHTS assay to identify small molecule agonists of the sonic hedgehog signaling (Shh) pathway (AID 1259368; calls by dose curve;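 note: NIH/3T3-derived 3T3Gli1-Luc cells carrying a stable Gli1-driven firefly luciferase reporter; series mostly up to about 92 µM; nearly all actives have a fitted effect of over 15% in size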). The essentials:
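Cells of a mouse NIH/3T3 clone stably expressing luciferase under the Gli1 transcriptional response element are exposed to test chemicals for 24 hr at 37 C. Pathway activation is detected as a rise in luminescence.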

Experiment [7] is described as follows: qHTS assay to identify small molecule antagonists of the sonic hedgehog signaling (Shh) pathway (AID 1259369; calls by dose curve; note: nearly all actives have a fitted effect of over 45% in size; note: potency is the fitted concentration of half-maximal effect). The method in brief:
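Cells are plated and held 4hr at 37 C, compounds (DMSO) are pinned in, conditioned medium is added to stimulate the pathway, and after 24hr luciferase reagent is added for 30min before luminescence is read.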

Experiment [8] can be described thus: qHTS assay to identify small molecule agonists of the androgen receptor (AR) signaling pathway in the presence of an antagonist - cell viability counter screen (AID 1259379). Note: nearly all actives have a fitted effect of over 25% in size. Note: potency is the fitted concentration of half-maximal effect. The essentials: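 Cytotoxicity is assessed by CellTiter-Fluor in MDA-kb2 cells carrying an MMTV-driven luciferase reporter. Cells receive 3.0uM nilutamide plus compounds at 15 concentrations and incubate 16 hr at 37C without CO2 before fluorescence reading.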

Experiment [9] is described as follows: qHTS assay to identify small molecule agonists of the estrogen receptor beta (ER-beta) signaling pathway - cell viability counter screen (AID 1259380). Note: nearly all actives have a fitted effect of over 30% in size. Note: potency is the fitted concentration of half-maximal effect. The method in brief:
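Cytotoxicity is measured in parallel with the reporter screen: after 16 hr compound exposure at 37C and a 2 hr LiveBLAzer step, CellTiter-Glo is added to the same ER-beta-UAS-bla HEK293T wells and luminescence read after 30 min.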

Experiment [10] can be described thus: qHTS assay to identify small molecule agonists or antagonists of the thyroid stimulating hormone receptor (TSHR) signaling pathway - wild type cell line counter screen (AID 1259384; calls by dose curve). The method in brief:
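Counter screen in untransfected Hek293: compounds (15-point titration, triplicate) plus phosphodiesterase inhibitor Ro20-1724 added after 18 h plating; 30 min RT. Intracellular cAMP via competitive d2/cryptate immunoassay, 1 h incubation.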

Experiment [11] deals with Thyrotropin receptor (Homo sapiens) (UniProt P16473). The experiment can be described thus: qHTS assay to identify small molecule antagonists of the thyroid stimulating hormone receptor (TSHR) signaling pathway (AID 1259385; calls by dose curve; note: nearly all actives have a fitted effect of over 20% in size). The essentials:
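Antagonist mode: compound-treated TSHR-expressing HEK293 cells were stimulated with 1.5 ng/mL TSH (final) in presence of Ro20-1724 for 30 min at RT. HTRF cAMP detection after 1 h; each compound tested at 15 concentrations, triplicate.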

The nature of experiment [12]: qHTS assay to identify small molecule agonists of the sonic hedgehog signaling (Shh) pathway - cell viability counter screen (AID 1259366). Note: nearly all actives have a fitted effect of over 50% in size. Note: potency is the fitted concentration of half-maximal effect. The method in brief: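 Cells are plated at 2,000 per well and left 4hr at 37C, 5% CO2 before compound addition. After 23hr of treatment, CellTiter-Fluor reagent is added for 1hr at 37C and fluorescence is measured.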
The target in experiment [13] is Estrogen receptor beta (Homo sapiens) (UniProt Q92731). The experiment in a line: qHTS assay to identify small molecule agonists of the estrogen receptor beta (ER-beta) signaling pathway (AID 1259377; active = well fitted activation curve with a large enough effect in the signal ratio in the repeat runs, not every such curve was filed as active; the % refers to the signal ratio). The method in brief: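 Agonist mode cell assay in GripTite HEK293T cells expressing an ER-beta fusion that drives beta-lactamase from an Upstream Activator Sequence; 16 hr compound exposure at 37C, then 2 h LiveBLAzer B/G FRET substrate at room temperature, fluorescence read-out.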

The target is the same in experiment [14]. The experiment can be described thus: qHTS assay to identify small molecule antagonists of the estrogen receptor beta (ER-beta) signaling pathway (AID 1259378; active = well fitted inhibition curve with a large enough effect in the signal ratio in the repeat runs, not every such curve was filed as active; the % refers to the signal ratio). The method in brief: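 Antagonist mode: compounds added to beta-lactamase reporter HEK293T ER-beta-UAS cells stimulated with E2 (1nM final), 16 hr at 37C. LiveBLAzer B/G FRET substrate, 2 hours room temperature, fluorescence read-out.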

The target in experiment [15] is Estrogen receptor (Homo sapiens) (UniProt P03372). The experiment can be described thus: qHTS assay to identify small molecule agonists of the estrogen receptor alpha (ER-alpha) signaling pathway in the presence of an antagonist (AID 1259383; calls by dose curve; note: top concentration of the series differs between compounds; nearly all actives have a fitted effect of over 15% in size). The method in brief: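 Agonist-mode confirmation in the presence of the ER antagonist ICI-182,780 at 10.0nM final. Breast-derived VM7Luc4E2 reporter cells were exposed to compounds for 22hr, and ERE-driven luciferase was quantified by luminescence.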

For experiment [16], the target named is Androgen receptor (Homo sapiens) (UniProt P10275). The experiment can be described thus: qHTS assay to identify small molecule antagonists of the androgen receptor (AR) signaling pathway using the MDA cell line in the presence of 0.5 nM R1881 (AID 1259243). Note: nearly all actives have a fitted effect of over 50% in size. Note: potency is the fitted concentration of half-maximal effect. The essentials:
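Stably transfected MDA-kb2 cells express luciferase from an MMTV promoter bearing both AR and GR response elements. Compounds plus 0.5 nM R1881 (final) were incubated 16 hr at 37C without CO2, then luminescence measured.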

For experiment [17] the target is unchanged. The experiment can be described thus: qHTS assay to identify small molecule agonists of the androgen receptor (AR) signaling pathway in the presence of an antagonist (AID 1259381; calls by dose curve; note: nearly all actives have a fitted effect of over 15% in size). The method in brief:
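Agonist-mode confirmation screen: human MDA-kb2 cells stably expressing luciferase under an MMTV promoter bearing AR and GR response elements, co-treated with 3.0uM nilutamide (final). Luminescence measured after 16hr compound incubation.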

Experiment [18] in a line: qHTS assay to identify small molecule antagonists of the estrogen receptor beta (ER-beta) signaling pathway - cell viability counter screen (AID 1259382). Note: nearly all actives have a fitted effect of over 55% in size. Note: potency is the fitted concentration of half-maximal effect. The method in brief: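 Cytotoxicity counter screen multiplexed with the beta-lactamase antagonist assay: GripTite HEK293T ER-beta-bla cells were treated 16 hr with test chemicals in the presence of 1nM 17-beta-estradiol, and viability was measured by CellTiter-Glo.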

Androgen receptor (Homo sapiens), sequence (P10275 whole entry, looked up): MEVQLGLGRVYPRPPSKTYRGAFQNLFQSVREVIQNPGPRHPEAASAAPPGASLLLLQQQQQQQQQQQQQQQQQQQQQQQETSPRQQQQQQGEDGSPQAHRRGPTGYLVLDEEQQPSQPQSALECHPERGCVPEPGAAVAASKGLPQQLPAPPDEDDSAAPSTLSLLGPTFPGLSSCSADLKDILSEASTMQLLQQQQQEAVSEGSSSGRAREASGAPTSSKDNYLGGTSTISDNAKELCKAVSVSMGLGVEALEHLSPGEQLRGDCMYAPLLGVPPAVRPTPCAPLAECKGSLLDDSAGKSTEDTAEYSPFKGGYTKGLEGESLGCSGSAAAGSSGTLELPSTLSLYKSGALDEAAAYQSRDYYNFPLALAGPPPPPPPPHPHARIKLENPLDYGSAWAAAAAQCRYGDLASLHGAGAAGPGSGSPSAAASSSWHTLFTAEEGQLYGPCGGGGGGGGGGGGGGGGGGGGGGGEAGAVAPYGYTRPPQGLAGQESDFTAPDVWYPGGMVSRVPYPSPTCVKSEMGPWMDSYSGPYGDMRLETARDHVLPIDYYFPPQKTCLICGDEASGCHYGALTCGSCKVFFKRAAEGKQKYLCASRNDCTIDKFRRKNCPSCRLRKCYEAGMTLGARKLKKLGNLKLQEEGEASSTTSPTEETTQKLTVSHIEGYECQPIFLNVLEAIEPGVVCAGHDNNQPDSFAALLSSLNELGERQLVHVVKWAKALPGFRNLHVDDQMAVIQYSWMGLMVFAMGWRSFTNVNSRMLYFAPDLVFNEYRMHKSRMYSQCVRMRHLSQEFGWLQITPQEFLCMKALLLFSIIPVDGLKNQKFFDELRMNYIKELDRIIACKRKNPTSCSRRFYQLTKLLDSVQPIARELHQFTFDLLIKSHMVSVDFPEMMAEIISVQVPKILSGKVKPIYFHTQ
Thyrotropin receptor (Homo sapiens), sequence (P16473 whole entry, looked up): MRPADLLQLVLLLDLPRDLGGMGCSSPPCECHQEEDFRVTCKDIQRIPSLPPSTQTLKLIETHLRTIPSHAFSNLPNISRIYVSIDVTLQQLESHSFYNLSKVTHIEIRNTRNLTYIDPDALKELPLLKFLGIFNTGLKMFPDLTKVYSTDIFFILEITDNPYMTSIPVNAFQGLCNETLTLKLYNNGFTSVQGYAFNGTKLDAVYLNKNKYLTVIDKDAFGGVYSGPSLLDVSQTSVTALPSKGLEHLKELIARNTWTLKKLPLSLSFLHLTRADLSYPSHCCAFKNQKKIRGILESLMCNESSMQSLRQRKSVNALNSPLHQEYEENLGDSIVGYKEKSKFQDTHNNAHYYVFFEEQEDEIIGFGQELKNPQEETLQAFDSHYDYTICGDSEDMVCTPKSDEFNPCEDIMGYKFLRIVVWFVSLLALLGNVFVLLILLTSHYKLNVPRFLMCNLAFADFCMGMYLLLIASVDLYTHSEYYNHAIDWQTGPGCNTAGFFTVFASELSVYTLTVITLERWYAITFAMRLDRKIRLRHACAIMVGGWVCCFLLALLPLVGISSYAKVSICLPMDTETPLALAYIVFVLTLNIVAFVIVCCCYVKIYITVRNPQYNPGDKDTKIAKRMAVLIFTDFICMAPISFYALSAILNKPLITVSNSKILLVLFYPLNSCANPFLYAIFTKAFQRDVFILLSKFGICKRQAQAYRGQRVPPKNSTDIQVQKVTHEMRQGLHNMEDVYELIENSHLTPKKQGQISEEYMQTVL
Estrogen receptor (Homo sapiens), sequence (P03372 whole entry, looked up): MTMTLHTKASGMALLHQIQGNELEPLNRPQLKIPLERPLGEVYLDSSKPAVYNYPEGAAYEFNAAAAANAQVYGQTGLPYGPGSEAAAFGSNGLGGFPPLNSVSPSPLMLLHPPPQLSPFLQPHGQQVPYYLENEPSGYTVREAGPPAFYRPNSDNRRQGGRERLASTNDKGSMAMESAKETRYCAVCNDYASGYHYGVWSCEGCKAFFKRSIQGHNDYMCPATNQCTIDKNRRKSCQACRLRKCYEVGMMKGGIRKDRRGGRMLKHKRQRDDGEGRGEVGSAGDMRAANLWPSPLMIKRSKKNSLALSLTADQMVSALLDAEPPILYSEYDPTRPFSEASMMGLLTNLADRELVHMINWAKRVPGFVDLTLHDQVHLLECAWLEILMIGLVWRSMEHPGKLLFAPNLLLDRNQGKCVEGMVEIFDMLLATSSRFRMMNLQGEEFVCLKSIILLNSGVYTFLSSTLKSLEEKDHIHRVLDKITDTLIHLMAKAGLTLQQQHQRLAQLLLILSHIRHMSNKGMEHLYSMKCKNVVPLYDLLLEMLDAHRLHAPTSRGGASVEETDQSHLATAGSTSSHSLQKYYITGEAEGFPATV
Estrogen receptor beta (Homo sapiens), sequence (Q92731 whole entry, looked up, the tested form may be a part): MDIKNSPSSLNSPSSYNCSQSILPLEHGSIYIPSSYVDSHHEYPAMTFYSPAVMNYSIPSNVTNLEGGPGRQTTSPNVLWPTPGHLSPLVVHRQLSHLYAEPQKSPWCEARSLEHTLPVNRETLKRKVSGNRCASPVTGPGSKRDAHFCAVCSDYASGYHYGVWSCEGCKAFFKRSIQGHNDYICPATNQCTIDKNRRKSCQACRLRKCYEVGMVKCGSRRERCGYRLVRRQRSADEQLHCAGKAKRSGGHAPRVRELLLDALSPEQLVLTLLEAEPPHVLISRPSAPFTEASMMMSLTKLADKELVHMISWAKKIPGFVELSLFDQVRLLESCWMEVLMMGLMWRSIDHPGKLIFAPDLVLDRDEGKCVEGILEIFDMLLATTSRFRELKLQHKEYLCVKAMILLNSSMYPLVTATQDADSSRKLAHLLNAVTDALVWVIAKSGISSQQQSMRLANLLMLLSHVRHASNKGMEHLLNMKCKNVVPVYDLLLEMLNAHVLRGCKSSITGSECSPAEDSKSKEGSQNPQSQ

In the case of `N#C/C=C/C#N`, the Potency entry in experiment [1], in experiment [2], in experiment [3], in experiment [4], in experiment [5] and in experiment [6] was “inactive” in each case. The Potency entry in experiment [7], in experiment [8], in experiment [9] and in [11] was “inactive” each time. Also, the call in experiment [10] was inactive.

`O=CC(Br)(Br)Br`: the Potency in [1] was 43.1 µM (active); in experiment [12], 24.3 µM (active); in [5], 60.9 µM (active); in experiment [7], 24.3 µM (active); in experiment [8], 30.5 µM (active); in experiment [9], 21.6 µM (active). In addition, the Potency entry in [2], in [3], in experiment [4], in experiment [6], in [13] and in experiment [14] was “inactive” throughout. Besides, the Potency entry in experiment [15] was “inactive”. Moreover, the outcome in experiment [10] was inactive.

With `NC(=O)CCl`, the Potency entry in experiment [1], in experiment [16], in experiment [2], in [3], in experiment [4] and in experiment [5] was “inactive” each time. For the same compound, the Potency entry in [6], in experiment [13], in [8], in experiment [9], in [17] and in experiment [18] was “inactive” in each case. The Potency result in experiment [15] and in [11] was “inactive” each time. In addition, in experiment [10], the outcome was inactive.

`O=C1C=CC(=O)c2ccccc21`: the Potency was 30.6 µM (active) in experiment [1]; 19.3 µM (active) in [16]; 10.9 µM (active) in experiment [2]; 12.2 µM (active) in experiment [12]; 15.4 µM (active) in experiment [5]; 4.33 µM (active) in experiment [7]. In addition, the values for the Potency in [8], in experiment [9] and in [18] were 43.3 µM (active), 21.7 µM (active) and 27.3 µM (active), respectively. Also, the Potency result in [6], in [17] and in experiment [15] was “inactive” in each case.

As to `COc1ccc(OC)c(C=O)c1`, the Potency result in experiment [1], in experiment [2], in [3], in experiment [4], in [12] and in [5] was “inactive” throughout. In addition, the Potency result in experiment [6], in [7], in experiment [13], in experiment [14], in experiment [8] and in experiment [9] was “inactive” each time. The Potency entry in experiment [18] and in experiment [15] was “inactive” each time.

In the case of `O=[N+]([O-])c1cc([N+](=O)[O-])c2ccccc2c1`, the Potency entry in experiment [1], in [3], in [4], in [12], in experiment [5] and in [6] was “inactive” throughout. The Potency entry in experiment [8], in experiment [9], in experiment [17], in [18] and in [11] was “inactive” in each case. The Potency in [16] is 4.33 µM (active). In addition, the call in experiment [10] was inactive.

Take `CC(C)(C)c1ccc(CSc2cnn(C(C)(C)C)c(=O)c2Cl)cc1`: the Potency in experiment [1] is 0.0686 µM (active); in experiment [2] it was 0.0154 µM (active); in experiment [8], 0.0433 µM (active). Further, the Potency result in experiment [3], in experiment [4], in experiment [12], in experiment [5], in [6] and in experiment [18] was “inactive” in each case. Also, the Potency result in [15] was “inactive”. Also, the compound was called inactive in [10].

Regarding `CCCCCCCCCBr`, the Potency entry in experiment [1], in experiment [2], in experiment [3], in experiment [4], in experiment [5] and in experiment [6] was “inactive” in each case. Moreover, the Potency result in experiment [7], in experiment [8], in [9], in experiment [18], in experiment [15] and in experiment [11] was “inactive” throughout. Further, in experiment [10], the compound was called inactive.
